According to PubChem BioAssay (EPA / NIEHS):
Active and inactive are the calls of the source. How the source made its calls: active means hit-call score of the fitted dose curve at least 0.9, where 1 is the maximum; inactive means score below 0.9.

What was measured:
[1] = molecular target: Paired box protein Pax-6 (Homo sapiens) (UniProt P26367); test: ATG_Pax6_CIS: Attagene CIS-FACTORIAL HepG2 Assay for human Paired Box 6 (PAX6) (AID 2282956); conditions: HepG2 CIS-FACTORIAL PAX6 reporter transcription, RNA readout; actives raise or lower the signal
Sequence of Paired box protein Pax-6 (Homo sapiens) (P26367 whole entry, looked up): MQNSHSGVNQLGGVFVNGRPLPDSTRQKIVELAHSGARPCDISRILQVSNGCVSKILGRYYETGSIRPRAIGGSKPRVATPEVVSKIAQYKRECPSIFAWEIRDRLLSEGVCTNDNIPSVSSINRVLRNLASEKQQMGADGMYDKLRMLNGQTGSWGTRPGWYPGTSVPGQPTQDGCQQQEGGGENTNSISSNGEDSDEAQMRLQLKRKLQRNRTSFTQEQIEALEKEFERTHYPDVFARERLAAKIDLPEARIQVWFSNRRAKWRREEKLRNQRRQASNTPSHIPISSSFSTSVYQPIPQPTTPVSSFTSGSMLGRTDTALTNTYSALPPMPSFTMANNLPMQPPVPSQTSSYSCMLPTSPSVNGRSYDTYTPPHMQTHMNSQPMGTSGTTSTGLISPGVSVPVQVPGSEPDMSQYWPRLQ
Procedure, shortened: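 Read-out is reporter transcript level, measured by RT-PCR with fluorescent primer extension and capillary electrophoresis after 24 h dosing of transfected HepG2 cells. Activity in either direction fitted relative to DMSO control.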

[2] = ATG_PPRE_CIS: Attagene CIS-FACTORIAL HepG2 Assay for human Peroxisome Proliferator-activated Response Element (PPRE) (AID 2282958); conditions: HepG2 PPRE cis-element reporter, Attagene transcription factor profiling; actives raise or lower the signal
Procedure, shortened: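 After human HepG2 hepatoma cells were transiently transfected with cis-promoter reporter constructs, they were exposed to test chemicals for 24 hours. Reporter RNA was then reverse-transcribed, PCR-amplified, FAM-labeled, HpaI-digested and quantified by capillary electrophoresis.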

[3] = ATG_RORE_CIS: Attagene CIS-FACTORIAL HepG2 Assay for human RAR-related Orphan Receptor Element (RORE) (AID 2282959); conditions: HepG2 Attagene cis-factorial RORE reporter, mRNA; actives raise or lower the signal
Procedure, shortened: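 Measured here: transcript induction of a cis-regulated reporter in HepG2 cells transiently transfected via FuGene 6. After 24 h, RNA was processed by RT-PCR and fluorescent capillary electrophoresis; DMSO defined baseline activity.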

[4] = ATG_Sox_CIS: Attagene CIS-FACTORIAL HepG2 Assay for human SRY-box transcription factor (SOX) (AID 2282960); conditions: HepG2 Attagene cis-factorial SOX reporter, mRNA; actives raise or lower the signal
Procedure, shortened: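 Using transiently transfected HepG2 cells, reporter transcription driven by cis elements was assessed 24 h after dosing. Signal was fluorescence of capillary-separated RT-PCR products, with DMSO defining baseline activity.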

[5] = molecular target: Transcription factor Sp1 (Homo sapiens) (UniProt P08047); test: ATG_Sp1_CIS: Attagene CIS-FACTORIAL HepG2 Assay for human Specificity Protein 1 (Sp1) (AID 2282961); conditions: HepG2 Sp1 cis-reporter transcription, actives raise or lower the signal
Sequence of Transcription factor Sp1 (Homo sapiens) (P08047 whole entry, looked up): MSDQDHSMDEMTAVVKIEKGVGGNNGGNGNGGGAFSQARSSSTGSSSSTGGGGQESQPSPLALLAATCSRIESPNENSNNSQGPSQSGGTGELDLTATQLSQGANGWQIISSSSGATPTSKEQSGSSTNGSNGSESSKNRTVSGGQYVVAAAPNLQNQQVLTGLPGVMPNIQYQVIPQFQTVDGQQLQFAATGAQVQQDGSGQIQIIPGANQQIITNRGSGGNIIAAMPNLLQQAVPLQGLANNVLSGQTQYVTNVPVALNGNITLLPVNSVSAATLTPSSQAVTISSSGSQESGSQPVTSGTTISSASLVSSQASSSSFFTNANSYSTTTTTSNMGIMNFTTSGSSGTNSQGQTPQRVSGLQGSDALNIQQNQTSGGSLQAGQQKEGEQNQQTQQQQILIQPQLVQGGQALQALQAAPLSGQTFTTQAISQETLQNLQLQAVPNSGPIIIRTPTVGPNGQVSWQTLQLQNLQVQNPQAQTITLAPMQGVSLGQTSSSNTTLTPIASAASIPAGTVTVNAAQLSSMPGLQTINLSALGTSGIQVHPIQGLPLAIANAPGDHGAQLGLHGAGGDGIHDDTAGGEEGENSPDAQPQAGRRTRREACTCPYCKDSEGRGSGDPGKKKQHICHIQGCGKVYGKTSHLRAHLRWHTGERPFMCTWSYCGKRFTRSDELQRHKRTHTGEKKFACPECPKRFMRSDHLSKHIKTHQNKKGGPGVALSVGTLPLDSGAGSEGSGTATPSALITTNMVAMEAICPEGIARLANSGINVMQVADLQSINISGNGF
Procedure, shortened: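 After transient transfection of HepG2 cells with cis-promoter reporter units and 24 h chemical treatment, reporter transcripts were quantified by RT-PCR and capillary electrophoresis fluorescence. Gain- and loss-of-signal fitted against DMSO.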

[6] = ATG_SREBP_CIS: Attagene CIS-FACTORIAL HepG2 Assay for human Sterol Regulatory Element Binding (SREBP) (AID 2282962); conditions: HepG2 Attagene cis-factorial SREBP reporter, mRNA; actives raise or lower the signal
Procedure, shortened: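 Endogenous SREBP activity read as cis-element-driven reporter transcript in transiently transfected HepG2, 24 h post-dosing; quantified via RT-PCR plus capillary electrophoresis of fluorescent fragments. Gain or loss of signal fitted relative to DMSO baseline.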

[7] = molecular target: Signal transducer and activator of transcription 3 (Homo sapiens) (UniProt P40763); test: ATG_STAT3_CIS: Attagene CIS-FACTORIAL HepG2 Assay for human Signal Transducer and Activator of Transcription 3 (STAT3) (AID 2282963); conditions: HepG2, Attagene cis-factorial STAT3 reporter transcription; actives raise or lower the signal
Sequence of Signal transducer and activator of transcription 3 (Homo sapiens) (P40763 whole entry, looked up): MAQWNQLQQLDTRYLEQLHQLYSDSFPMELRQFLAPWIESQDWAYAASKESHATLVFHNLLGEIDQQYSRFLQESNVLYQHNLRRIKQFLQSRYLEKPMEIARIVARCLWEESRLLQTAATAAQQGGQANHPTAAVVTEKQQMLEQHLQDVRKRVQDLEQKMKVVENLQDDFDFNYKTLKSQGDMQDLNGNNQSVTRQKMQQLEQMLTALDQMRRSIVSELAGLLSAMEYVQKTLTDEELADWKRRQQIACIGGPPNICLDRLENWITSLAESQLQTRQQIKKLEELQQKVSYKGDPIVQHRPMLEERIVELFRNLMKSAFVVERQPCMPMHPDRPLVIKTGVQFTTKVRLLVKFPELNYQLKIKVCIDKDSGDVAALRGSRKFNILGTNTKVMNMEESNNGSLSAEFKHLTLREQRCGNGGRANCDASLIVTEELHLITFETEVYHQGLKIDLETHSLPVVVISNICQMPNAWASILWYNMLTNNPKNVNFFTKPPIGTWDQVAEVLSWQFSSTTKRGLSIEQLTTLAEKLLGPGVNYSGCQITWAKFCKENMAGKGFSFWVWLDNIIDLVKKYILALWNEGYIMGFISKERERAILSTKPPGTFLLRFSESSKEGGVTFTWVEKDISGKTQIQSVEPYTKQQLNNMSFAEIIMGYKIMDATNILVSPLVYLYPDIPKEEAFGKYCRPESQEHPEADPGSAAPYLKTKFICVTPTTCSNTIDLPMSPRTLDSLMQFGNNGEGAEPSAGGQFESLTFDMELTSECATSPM
Procedure, shortened: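 Uses human liver HepG2 transiently carrying cis-regulated reporter transcription units. Following 24 h dosing, reporter mRNA induction was detected by RT-PCR and capillary electrophoresis, analysed bidirectionally versus DMSO.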

[8] = ATG_TA_CIS: Attagene CIS-FACTORIAL HepG2 Assay for human TA Basal Promoter (AID 2282964); conditions: HepG2 Attagene CIS-factorial TA basal promoter reporter; actives raise or lower the signal
Procedure, shortened: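 Multiplexed mRNA reporter assay, HepG2, 24 h. Reporter cDNA amplified, 6-FAM primer-extended, HpaI-cut, CE-sized; DMSO = negative control and baseline.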

[9] = ATG_TCF_b_cat_CIS: Attagene CIS-FACTORIAL HepG2 Assay for human T-Cell-Factor with beta-catenin (TCF/b-cat) (AID 2282965); conditions: HepG2 TCF/beta-catenin cis-reporter transcription, actives raise or lower the signal
Procedure, shortened: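 In this cis-format system, transfected HepG2 cells report endogenous transcription factor activity. Readout after 24 h exposure is reporter transcript abundance from RT-PCR and capillary electrophoresis, analysed for gain or loss of signal versus DMSO.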

[10] = ATG_PXRE_CIS: Attagene CIS-FACTORIAL HepG2 Assay for human Pregnane X Receptor Element (PXRE) (AID 2282957); conditions: HepG2 Attagene CIS-FACTORIAL PXRE reporter, mRNA; actives raise or lower the signal
Procedure, shortened: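 Read-out: fluorescence of reporter-specific RT-PCR products resolved by capillary electrophoresis, fitted bidirectionally relative to DMSO. Human HepG2 liver cells carried transfected cis-promoter reporter units and were exposed to chemicals for 24 h.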

Measured: AC50

C=CC(C)(C)C
not listed: [10]
inactive: all other assays above

Cc1ccc(C2OC[C@@H]3OC(c4ccc(C)cc4)O[C@H]([C@H](O)CO)[C@@H]3O2)cc1 (stereo not given in full)
not listed: [5] | [10]
inactive: all other assays above

CC(C)COC(=O)C=Cc1ccccc1
not listed: [2] | [10]
inactive: all other assays above

Cc1c(C)c([N+](=O)[O-])c(C(C)(C)C)c([N+](=O)[O-])c1C
not listed: [10]
inactive: all other assays above

C=C(C)C(=O)OCCO
not listed: [2] | [10]
inactive: all other assays above

C=CCCCCCCCCC(=O)OCCCC
not listed: [10]
inactive: all other assays above

CC(=O)CC(N)=O
not listed: [10]
inactive: all other assays above

O=C1CCCCCN1SSN1CCCCCC1=O
active: [1] 156 µM | [4] 183 µM | [5] 167 µM | [6] 161 µM
not listed: [10]
inactive: all other assays above

O=c1[nH]nc(-c2ccc([N+](=O)[O-])o2)o1
not listed: [10]
inactive: all other assays above

COCc1c(C(C)C)nc(C(C)C)c(/C=C/[C@@H](O)C[C@@H](O)CC(=O)O)c1-c1ccc(F)cc1
active: [2] 1.67 µM
not listed: [3] | [7] | [10]
inactive: all other assays above

O=C1CCC(=O)N1Cl
not listed: [7] | [10]
inactive: all other assays above

CCOC(=O)Cc1cccc2ccccc12
active: [10] 71.7 µM
not listed: [2] | [3] | [5]
inactive: all other assays above

COC(=O)C1=C(C)NC(C)=C(C(=O)OCC(C)C)C1c1ccccc1[N+](=O)[O-] (stereo not given)
not listed: [2] | [3] | [10]
inactive: all other assays above

CC1=NN(c2cc(S(=O)(=O)O)ccc2Cl)C(=O)C1N=Nc1ccccc1 (stereo not given)
not listed: [10]
inactive: all other assays above

COc1ccc(C(Cl)=C(c2ccc(OC)cc2)c2ccc(OC)cc2)cc1
not listed: [2] | [10]
inactive: all other assays above

CCC(C)C=O (stereo not given)
not listed: [4] | [10]
inactive: all other assays above

COCCCOCCCOC
not listed: [10]
inactive: all other assays above

C=C1C2CCC(C2)C1(C)C (stereo not given)
not listed: [10]
inactive: all other assays above

O=P(O)(O)Oc1ccccc1
not listed: [2] | [10]
inactive: all other assays above

Cc1cnc(NC(=O)C2=C(O)c3ccccc3S(=O)(=O)N2C)s1
not listed: [10]
inactive: all other assays above

Nc1ccc2cc3ccccc3cc2c1
not listed: [5] | [10]
inactive: all other assays above

C#CC1(O)CC[C@H]2[C@@H]3CCC4=CCCC[C@@H]4[C@H]3CC[C@@]21C (stereo not given in full)
inactive: [1] | [4] | [5] | [7]
active: [2] 33.4 µM | [3] 41.7 µM | [6] 27.4 µM | [8] 16.7 µM | [9] 33.4 µM

C[Si](C)(C)O[Si](O)(O)O
not listed: [10]
inactive: all other assays above

Nc1ccc(N)c(Cl)c1
inactive: [4] | [7] | [8] | [9]
active: [1] 52.9 µM | [10] 8.87 µM | [6] 43.7 µM

CCCCCC/C=C/C=O
active: [2] 15 µM
not listed: [10]
inactive: all other assays above

Nc1ncn([C@@H]2O[C@H](CO)[C@@H](O)[C@H]2O)c(=O)n1
active: [9] 0.975 µM
not listed: [5] | [10]
inactive: all other assays above

NCCCN1CCN(CCCN)CC1
active: [10] 53.7 µM
not listed: [2] | [3]
inactive: all other assays above

CCC(C)OC(=O)c1ccc(O)cc1 (stereo not given)
active: [2] 100 µM
not listed: [10]
inactive: all other assays above

Cc1oncc1C(=O)Nc1ccc(C(F)(F)F)cc1
active: [2] 100 µM
not listed: [10]
inactive: all other assays above

O=C(O)CC(C(=O)O)C(CC(=O)O)C(=O)O (stereo not given)
not listed: [3] | [7] | [10]
inactive: all other assays above

CC(=O)Nc1nnc(S(N)(=O)=O)s1
not listed: [2] | [4] | [10]
inactive: all other assays above

OCCN(CCO)c1ccccc1
not listed: [2] | [3]
inactive: all other assays above

Cc1cc(C)c(C)cc1C
not listed: [10]
inactive: all other assays above

CC(C)(c1cc(Br)c(OCCO)c(Br)c1)c1cc(Br)c(OCCO)c(Br)c1
active: [1] 17.4 µM | [6] 18 µM | [8] 15.3 µM | [9] 7.14 µM
inactive: [2] | [4] | [5] | [7]

Cn1c([N+](=O)[O-])cnc1COC(N)=O
not listed: [10]
inactive: all other assays above

CCOC(=O)[C@H](C)O
not listed: [2] | [7] | [10]
inactive: all other assays above

CC(C)(C)c1ccc(-c2ccc(C(C)(C)C)cc2)cc1
not listed: [10]
inactive: all other assays above

CC(C)(C)c1n[nH]c(=O)n(N)c1=O
not listed: [10]
inactive: all other assays above

CC(CC=O)CCCC(C)(C)O (stereo not given)
not listed: [10]
inactive: all other assays above
